This is a sample that favours compounds with a hit; in the whole collection about 2% have one here.
Her2 expr inh – Her2 kinase expression inhibition. SKBR-3 HER2 protein level, AlphaScreen, 18-24 h; stronger effect = lower value. AID 645. HER2 level % of control, % at 10 µM. P04626. 0.69% of 65,000 active;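 active means HER2 level under 5% of the carrier-only control; inconclusive means no clear call, values can overlap the other calls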
Jurkat tox 60K – cytotoxicity toward Jurkat cells; 1.2% of 56,000 active; inhibition, % at 4 µM; AID 463; Jurkat E6.1 viability, ATP luminescence, 48 h;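 active means inhibition above the mean inhibition of all tested compounds plus 3 SD, cut at about 28% in these data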
SKBR3 24h inh – SK-BR-3 proliferation inhibitors | SK-BR-3 viability, CellTiter-Glo ATP luminescence, 24 h; stronger effect = lower value | viability, % at 10 µM | 0.47% of 41,000 active;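 active means viability at or below the median of all test compounds minus 3 SD, in both replicates if run twice, cut at about 45% in these data; inconclusive means duplicate replicates that disagree with each other; inactive means viability above that cutoff in every replicate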
A number is an active result; . = inactive; ? = inconclusive; / = no result shown.

SMILES	Her2 expr inh	Jurkat tox 60K	SKBR3 24h inh
COc1cc(NC(=O)c2ncn[nH]2)cc(OC)c1OC	.	.	.
COc1ccc(C(=O)N(Cc2ccco2)Cc2cc3cc(C)ccc3[nH]c2=O)cc1OC	.	.	.
CC1=C(C#N)c2nc(N)c(C#N)c(C)c2/C1=C\c1ccccc1	.	.	.
Cc1ccnc(NC(=O)CCC(=O)N(CC(=O)NC2CCCCC2)CC2CCCO2)c1 (configuration not stated)	.	.	.
COc1ccc2c(c1)N(C)C(=O)CC(c1ccccc1)=N2	.	.	.
c1ccc(N2CCN(c3c4c(nc5ncnn35)CCC4)CC2)cc1	.	/	/
CCOc1ccc(Br)cc1C1NC(=O)c2c(sc3c2CCN(C)C3)N1 (configuration not stated)	.	.	.
CC(NC(=O)NCc1cccnc1)(C(F)(F)F)C(F)(F)F	.	/	.
O=C(Nc1nc(-c2nc3ccccc3s2)cs1)c1ccco1	.	.	/
COc1ccccc1-c1nnc2sc(-c3cc4ccccc4o3)nn12	.	87	.
CCCC(=O)NC(c1ccco1)c1cc(Cl)c2cccnc2c1O (configuration not stated)	.	.	/
COc1ccc(OC)c(Nc2cc(-c3ccccc3)nc(N)n2)c1	.	98	/
CSc1ccc(S(=O)(=O)Nc2ccc3c(c2)OCCO3)cc1	.	.	/
COC(=O)CS(=O)(=O)c1nnc([C@H](Cc2ccccc2)NC(=O)OC(C)(C)C)o1	-17	.	.
CN1/C(=C\C(=O)c2ccco2)C(C)(C)c2ccccc21	.	.	/
Clc1ccc(-n2nnnc2Sc2ncnc3sccc23)cc1	-10.9	65.7	/
CCCc1c(O)nc(SCCN(CC)CC)n(C(=O)c2ccccc2)c1=O	.	.	.
CCOC(=O)N1CCN(C(=O)CSCc2nc(-c3ccccc3C)oc2C)CC1	-23.3	.	/
Cn1c(=O)c2cc(S(=O)(=O)Nc3ccc4c(c3)OCO4)ccc2n(C)c1=O	.	.	.
COCCOC(=O)c1c(C)nc(SCC(=O)Nc2ccc(C)cc2)c(C#N)c1-c1ccco1	.	/	.
CSC1=Nc2sc3c(c2C2=NCCN12)CC(C)(C)OC3	.	/	.
C=CCc1c(C)c(C#N)c2nc3ccccc3n2c1N1CCN(C)CC1	.	/	.
O=C(NCC(c1cccnc1)N1CCN(c2ccc(F)cc2)CC1)c1ccc(F)cc1 (configuration not stated)	.	.	.
COc1ccccc1NC(=O)COc1ccc(CO)cc1Cl	.	.	.
CCc1nc2ccccc2n1CCC(C)C	.	.	.
SMILES	Her2 expr inh	Jurkat tox 60K	SKBR3 24h inh
Cc1onc(-c2ccccc2)c1C(=O)N1CCc2ccccc21	.	/	.
COc1ccc(CCNc2cc(=O)[nH]c(N)n2)cc1	.	.	.
CNC(=O)c1c(C)nc(SCC(=O)NCc2ccc(OC)cc2)c(C#N)c1-c1ccco1	-33	.	/
CCc1cccc(NC(=O)CN(c2ccc(OC)cc2)S(=O)(=O)c2c(C)n[nH]c2C)c1	.	.	.
COc1ccccc1-c1cc(C(F)(F)F)nc(S(=O)(=O)CCCC(=O)N2CCCCC2C)n1 (configuration not stated)	-17.1	58.1	37.7
Cc1cc2oc3c(c(=O)c2cc1C)C(c1cccc(Br)c1)N(Cc1ccco1)C3=O (configuration not stated)	.	.	42
N#Cc1c(-c2ccco2)cc(-c2cccnc2)nc1N	.	.	.
CCCCCC(=O)N1CC2(CC)CN(C(=O)CCCCC)CC(CC)(C1)C2=O	.	/	.
CCOC(=O)c1[nH]c(C)c(C(=O)Nc2ccc(C)c(Cl)c2)c1C	.	.	/
CCOc1cc(C(=O)CSc2nnc(CNc3ccc(Cl)cc3)o2)ccc1NC(=O)CC	-22	.	.
O=C(CN(Cc1ccccc1F)C(=O)Cn1nnc(-c2cccs2)n1)NCC1CCCO1 (configuration not stated)	.	.	.
O=C(Cc1ccc2cccnc2c1)c1ccc(O)cc1O	.	.	/
O=S(=O)(Nc1ccc2c(c1)CCC2)c1cccs1	-26.2	.	/
O=C(NCCSc1c[nH]c2ccccc12)c1ccc(Br)o1	.	37.8	/
Cn1cc(S(=O)(=O)Cc2ccc(F)cc2)c2ccccc21	.	.	/
CCOc1ccc(C2=Nn3c(nnc3-c3cccnc3)SC2)cc1	.	/	.
Cc1cc(NC(=O)COC(=O)C(Nc2ccc(C(F)(F)F)cc2Cl)C(C)C)no1 (configuration not stated)	.	.	/
CCN1CCN(c2ncc(C(=O)Nc3cc(Cl)ccc3OC)c3ccccc23)CC1	.	.	33.1
Cc1cccc(S(=O)(=O)C(C#N)c2nc3ccccc3nc2N2CCOCC2)c1 (configuration not stated)	.	.	.
CCN1CCN(CC(=O)Nc2cccc(C)c2C)C(=O)C1=O	.	.	/
CCOC(=O)c1c(C)c(C(=O)Nc2ccc3c(c2)OCCO3)c(C)n1C	.	.	/
O=C(NC1CCCC1)c1ccc(CS(=O)(=O)c2ccc(Br)cc2)o1	.	.	/
Cc1ccc(C2c3c(-c4ccccc4O)n[nH]c3C(=O)N2Cc2ccncc2)cc1 (configuration not stated)	.	86.5	.
C#CCOC(=O)CCC(=O)Nc1cc(OC)nc(OC)n1	.	.	.
Cc1ccc(Oc2ccccc2)c(NC=O)c1	.	/	36
SMILES	Her2 expr inh	Jurkat tox 60K	SKBR3 24h inh
COc1ccc(/C=C/C(O)=C2/C(=O)N(C)C3(C)CC2c2ccccc2O3)cc1 (configuration not stated)	-6.0	.	/
C#CCOC(=O)c1ccccc1C(=O)OCC#C	-21.9	.	.
COc1ccc(-c2noc(CCC(=O)N3CCN(c4cc(C)ccc4C)CC3)n2)cc1	.	/	/
CCOc1ccc(N2C(=O)CC(Sc3nc(C)cc(C)c3C#N)C2=O)cc1 (configuration not stated)	-9.9	.	.
Cc1sc2ncnc(Sc3nnnn3-c3ccccc3)c2c1C	-13.8	.	/
[N-]=[N+]=CC(=O)CC(c1ccccc1)N1C(=O)c2ccccc2C1=O (configuration not stated)	-28.1	.	.
O=S(=O)(NCc1cn2ccsc2n1)c1ccc2c(c1)OCCO2	.	.	/
O=C(NCc1ccc2c(c1)OCO2)c1ccc(C2SCC(=O)N2Cc2ccco2)cc1 (configuration not stated)	.	.	.
[N-]=[N+]=CC(=O)CNC(=O)[C@@H](Cc1ccccc1)N1C(=O)c2ccccc2C1=O	.	.	.
O=C(NCc1ccco1)C(Cc1ccccc1)N1C(=O)c2ccccc2C1=O (configuration not stated)	-20	.	/
COc1ccc(CCNC(=O)C2CCCN(Cc3nc(-c4ccccc4C)oc3C)C2)cc1OC (configuration not stated)	.	.	/
O=C(Nc1ccc(N2CCOCC2)cc1)c1cnsn1	.	.	.
CC(=O)Nc1c2c(nn1-c1cccc(Cl)c1)CS(=O)C2 (configuration not stated)	.	.	/
CC#CCCCC(=O)Nc1cc(OC)nc(OC)n1	-24.5	.	.
Nc1cc(Cl)ccc1Oc1ccccc1	.	.	.

Assay outcomes as filed in PubChem BioAssay.
